Screening data: PubChem, several laboratories
This is a sample that favours compounds with a hit; in the whole collection about 27% have one here.
CYP2C19 activ: activators of human cytochrome P450 2C19; P33261; recombinant CYP2C19, luciferin-H EGE luminescence; stronger effect = higher value; 0 = fully inhibited enzyme, 1 = untreated enzyme; activation factor at 5 µM; 96,000 tested, under 10 active; AID 1025;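 active = activation factor of at least 2 at 5 µM in the primary screen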
CYP2C9 act: increases human cytochrome P450 2C9 activity. activation factor at 5 µM. actives 1.4% (n = 96,000). P11712. recombinant CYP2C9, luciferin-H conversion, luminescence; stronger effect = higher value; factor 1 = untreated enzyme, 0 = blocked. AID 1024;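 active = activation factor of 2 or more for CYP2C9 at a 5 µM dose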
Target sequence (P11712 whole entry, looked up): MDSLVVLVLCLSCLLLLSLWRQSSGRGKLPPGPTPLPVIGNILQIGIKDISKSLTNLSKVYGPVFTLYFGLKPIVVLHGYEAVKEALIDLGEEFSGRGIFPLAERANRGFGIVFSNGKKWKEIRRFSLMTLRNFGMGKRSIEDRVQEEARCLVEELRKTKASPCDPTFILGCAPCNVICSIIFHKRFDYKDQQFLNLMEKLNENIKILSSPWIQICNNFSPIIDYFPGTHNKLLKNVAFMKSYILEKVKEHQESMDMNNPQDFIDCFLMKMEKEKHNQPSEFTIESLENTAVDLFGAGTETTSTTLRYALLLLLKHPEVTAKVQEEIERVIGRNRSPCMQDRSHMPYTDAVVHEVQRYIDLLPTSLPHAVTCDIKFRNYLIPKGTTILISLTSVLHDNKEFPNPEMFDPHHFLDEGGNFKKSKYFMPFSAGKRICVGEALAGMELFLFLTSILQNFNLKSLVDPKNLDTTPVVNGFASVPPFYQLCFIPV
CYP2C19 inh: blocks human cytochrome P450 2C19 | P33261 | inhibition, % at 5 µM | actives 21% (n = 96,000) | CYP2C19 Supersomes, luciferin-H EGE luminescence, 30 min;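 active = CYP2C19 inhibition above a set limit at 5 µM in the primary screen, cut at about 50% in these data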
Cav3 T inh: inhibitors of human Cav3.2 T-type calcium channel; O95180; Cav3.2-expressing cells, Fluo-4 calcium fluorescence FDSS; stronger effect = lower value; B-score at 10 µM; actives 4% (n = 100,000);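 active = single-dose well whose peak fluorescence ratio is a statistical outlier from its plate by either plate-standardised score or position-corrected B-score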
CYP2C9 inhib: blocks human cytochrome P450 2C9; CYP2C9 Supersomes, luciferin-H conversion, luminescence; actives 20% (n = 96,000); inhibition, % at 5 µM; AID 777; P11712;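 active = blocking of liver enzyme CYP2C9 beyond about 50% at 5 µM, limit read from the data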
A number is an active result; - = inactive; . = not tested or not shown.

SMILES	CYP2C19 activ	CYP2C9 act	CYP2C19 inh	Cav3 T inh	CYP2C9 inhib
CN(C)C=Nc1ncc2c3ccccc3n(Cc3ccccc3)c2c1C#N	-	-	-	-	-
Cc1ccccc1Cn1ccc(NC(=O)c2cc3nc(-c4ccco4)cc(C(F)(F)F)n3n2)n1	-	-	50	-	58
O=C(COc1ccc(Cl)cc1Cl)NCCC1=CCCCC1	-	-	-	-	-
NC(=O)CC(c1ccccc1)c1ccco1 (configuration not stated)	-	-	-	-	-
O=C(Cc1ccc(Cl)cc1)Nc1ccccc1CO	-	-	55.0	-	-
N#Cc1cc2c(nc1SCc1ccncc1)CCC2	-	-	100.0	-	86.9
CCN(CC)c1ccc(C2NCC(c3ccc([N+](=O)[O-])cc3)O2)cc1 (configuration not stated)	.	.	.	-	.
CCOc1ccccc1NC(=O)c1cccc(NC(=O)CC(c2ccccc2)c2ccccc2)c1	-	-	71	.	51
Cc1nc(N2CCN(S(=O)(=O)c3ccccc3)CC2)c2cc(-c3ccccc3)sc2n1	-	-	-	-	53
CC(SCc1cn2cc(Cl)ccc2n1)C(=O)O (configuration not stated)	-	-	-	-	-
COc1cccc(C(=O)NCC(=O)n2nc(C)cc2C)c1	-	-	-	-	-
O=C(Nc1ccccc1)N(C1=NCCC1)c1ccc(OC(F)F)cc1	-	-	50	-	79
COc1cc2cc(CN(CCCO)S(=O)(=O)c3ccccc3)c(=O)[nH]c2cc1OC	-	-	-	-	-
COc1cccc(N=c2oc3c(C)ncc(CO)c3cc2C(=O)Nc2ccccc2OC)c1	-	-	-	.	77
CCOC(=O)Cn1c(=O)oc2cc(S(=O)(=O)Nc3cc(OCC)ccc3OCC)ccc21	-	-	73	-	74
CC(C)NC(=O)N1CCOCCOCCN(C(=O)NC(C)C)CCOCCOCC1	-	-	-	-	-
COc1ccccc1C(=O)NCC(=O)n1nc(C)cc1C	-	3	-	-	-
Cc1oc2c(c1C(=O)Nc1cccc(C(=O)O)c1)CCCC2	-	-	-	-	-
Cc1ccc(OCC(=O)NNC(=O)C2CCN(c3nc(C)cc(C)n3)CC2)cc1	-	-	-	-	-
Cc1ccc(SC(C)C(=O)Nc2cccc(N(C)S(C)(=O)=O)c2)cc1 (configuration not stated)	-	-	60.8	-	82.9
Cc1cccc(NC(=O)CC2Nc3cccc4cccc(c34)NC2=O)c1 (configuration not stated)	-	-	-	-	-
COC(=O)CSc1nnc(-c2ccc(S(=O)(=O)NCc3ccccc3Cl)cc2)o1	-	-	-	-	-
O=C(NCCc1ccccc1)C1CCCN(S(=O)(=O)c2cccs2)C1 (configuration not stated)	-	-	-	-	85.5
O=c1c(/C=N/Nc2ccccc2)c(Sc2nnnn2-c2ccccc2)nc2ccccn12	-	-	-	.	72.5
CS(=O)(=O)N(CC(=O)N1CCCC1)c1cc(Cl)c(Cl)cc1Cl	-	-	90	-	-
SMILES	CYP2C19 activ	CYP2C9 act	CYP2C19 inh	Cav3 T inh	CYP2C9 inhib
COc1ccc(-c2noc(C)c2-c2ccc3ccccc3n2)c(O)c1	-	-	100	-	72
CSc1ccc2[nH]c(=O)cc(C)c2c1	-	-	-	-	-
O=C(c1cccc(Br)c1)c1cn(-c2ccccc2)nc1C(=O)c1ccccc1	-	-	-	.	-
CCOC(=O)C1CCCN(CCCc2ccccc2)C1 (configuration not stated)	-	-	79.8	-	-
CCOC(=O)c1sc2nc(CC(=O)OC)nc(N3CCN(c4ccccn4)CC3)c2c1C	-	-	68	-2.9	85
CC(C)=C1SC(N2CCN(Cc3ccccc3)CC2)=NC1=O	-	-	57	-	-
Cc1c(C)n(C(=O)CN2CCC(C)CC2)c2ccccc12	-	-	56.9	-	-
Cc1ccc(C(=O)CSC2=C(C#N)C(c3ccco3)C3=C(CCCC3=O)N2)cc1 (configuration not stated)	-	-	87.7	-	91.9
COC(=O)CN=C1OC(=O)N2C(=O)C3=C4[C@@H](C[C@H]5C(=O)N(c6ccccc6)C(=O)[C@H]5[C@H]4[C@@]12Cc1ccccc1)[C@H]1C(=O)N(c2ccccc2)C(=O)[C@H]1[C@H]3C	.	.	.	-	.
CCCNC(=O)c1ccc2c(=O)n3c(-c4ccc(C)cc4)csc3nc2c1	.	.	.	-	.
COc1ccc(NC(=O)Cc2nnc(SCC(=O)Nc3cc(C)ccc3OC)n2C)cc1	-	-	94.9	.	-
CC(C)N(C(=O)CSc1nnc(-c2cc3ccccc3cc2O)n1Cc1ccco1)C(C)C	-	-	-	-6.63	62.5
CCCCNc1ncnc2c1cnn2-c1ccccc1	-	-	88.8	-	99.1
Cc1cccc(-n2nc([N+](=O)[O-])c(=NCc3cccnc3)n2O)c1	-	-	60	-	-
CC(=O)Nc1cc(C(F)(F)F)ccc1OCCOc1ccccc1	.	.	.	-	.
CC(C)c1nc2oc3c(NCC4CCCO4)ncnc3c2c2c1CCC2 (configuration not stated)	-	-	-	-	-
O=C(CCNS(=O)(=O)c1ccc(Cl)cc1)NCc1ccccn1	-	-	-	-	-
O=C(CC(=O)NN=C1CCCC1)NCCc1ccccc1	-	-	-	-	-
CCOc1cccc(OCCOc2ccccc2[N+](=O)[O-])c1	.	.	.	-	.
CCOC(=O)N1CCN(C(=O)CCn2nc(-c3ccccc3)ccc2=O)CC1	-	-	-	.	-
Oc1[nH]c2ccccc2c1/C=N/c1nccs1	-	-	53	.	-
Cn1nnnc1SCC(=O)NC1CCCCC1	-	-	-	-	-
O=C(CN1CCOCC1)OCCCc1ccccc1	-	-	65.6	-	-
O=C(C1CCCN(S(=O)(=O)Cc2ccccc2)C1)N1CCC(Cc2ccccc2)CC1 (configuration not stated)	-	-	97	-5.5	85
COc1ccc(CNC(=O)COc2ccc(S(=O)(=O)NC(C)C)cc2)cc1	-	-	68	-	86
SMILES	CYP2C19 activ	CYP2C9 act	CYP2C19 inh	Cav3 T inh	CYP2C9 inhib
CCCCNc1nc(N(C)c2ccccc2)nc(-n2ccnc2)n1	-	-	85	-	84
COc1ccc(NC(=O)C(C)Oc2ccc(/C(C)=N\O)cc2)cc1 (configuration not stated)	-	-	81	-	66
CCCC(=O)Nc1ccc(C(=O)NNC(=S)NC(=O)c2cccs2)cc1	-	-	-	-	-
COc1ccc(CCNC(=O)CCSc2nc(-c3ccco3)cc(C(F)(F)F)n2)cc1OC	-	-	88	-	91
Cc1onc(-c2ccccc2)c1C(=O)N1CC(C)OC(C)C1 (configuration not stated)	-	-	-	-	-
Cc1ccc(C)c(S(=O)(=O)N2C(=S)NC(=O)C2C(C)C)c1 (configuration not stated)	-	-	55.5	-	95.4
COc1c(C(C)C)cc(NC(C)=O)cc1C(C)C	-	-	89	-	-
CN(C)/C=N/c1cc(=O)[nH]c(=O)n1C	.	.	.	-	.
Cc1cc(NC(=O)Cn2c(C)nc3ccccc3c2=O)ccc1Br	-	-	-	-	60.1
CCn1cc(C(=O)NCCC2=CCCCC2)c(=O)c2cc(S(=O)(=O)N(C)C)ccc21	.	.	.	-	.
